# Values joined by “and” are separate entries in the source; they are usually repeats but may differ in a detail not shown here. Equal entries are not always repeated. For part of these data: Results with a measured potency or affinity are listed apart.
# How the values were obtained:
# Parameters in all cases: scale not given: direction of the effect not stated beside the values
# [1] = target: Protein translocase subunit SecA (Escherichia coli (strain K12)) (UniProt P10408); experiment: Assay to Identify E. coli SecA ATPase Inhibitors; format: functional; conditions: 30 µM
# [2] = target: T1, Ubiquitin-activating enzyme e1, putative (Leishmania donovani (strain BPK282A1)) (UniProt E9BSI1); experiment: Leishmania donovani Ubiquitin Activating Enzyme (LdE1); format: functional; conditions: 30 µM
# T1 sequence (whole entry): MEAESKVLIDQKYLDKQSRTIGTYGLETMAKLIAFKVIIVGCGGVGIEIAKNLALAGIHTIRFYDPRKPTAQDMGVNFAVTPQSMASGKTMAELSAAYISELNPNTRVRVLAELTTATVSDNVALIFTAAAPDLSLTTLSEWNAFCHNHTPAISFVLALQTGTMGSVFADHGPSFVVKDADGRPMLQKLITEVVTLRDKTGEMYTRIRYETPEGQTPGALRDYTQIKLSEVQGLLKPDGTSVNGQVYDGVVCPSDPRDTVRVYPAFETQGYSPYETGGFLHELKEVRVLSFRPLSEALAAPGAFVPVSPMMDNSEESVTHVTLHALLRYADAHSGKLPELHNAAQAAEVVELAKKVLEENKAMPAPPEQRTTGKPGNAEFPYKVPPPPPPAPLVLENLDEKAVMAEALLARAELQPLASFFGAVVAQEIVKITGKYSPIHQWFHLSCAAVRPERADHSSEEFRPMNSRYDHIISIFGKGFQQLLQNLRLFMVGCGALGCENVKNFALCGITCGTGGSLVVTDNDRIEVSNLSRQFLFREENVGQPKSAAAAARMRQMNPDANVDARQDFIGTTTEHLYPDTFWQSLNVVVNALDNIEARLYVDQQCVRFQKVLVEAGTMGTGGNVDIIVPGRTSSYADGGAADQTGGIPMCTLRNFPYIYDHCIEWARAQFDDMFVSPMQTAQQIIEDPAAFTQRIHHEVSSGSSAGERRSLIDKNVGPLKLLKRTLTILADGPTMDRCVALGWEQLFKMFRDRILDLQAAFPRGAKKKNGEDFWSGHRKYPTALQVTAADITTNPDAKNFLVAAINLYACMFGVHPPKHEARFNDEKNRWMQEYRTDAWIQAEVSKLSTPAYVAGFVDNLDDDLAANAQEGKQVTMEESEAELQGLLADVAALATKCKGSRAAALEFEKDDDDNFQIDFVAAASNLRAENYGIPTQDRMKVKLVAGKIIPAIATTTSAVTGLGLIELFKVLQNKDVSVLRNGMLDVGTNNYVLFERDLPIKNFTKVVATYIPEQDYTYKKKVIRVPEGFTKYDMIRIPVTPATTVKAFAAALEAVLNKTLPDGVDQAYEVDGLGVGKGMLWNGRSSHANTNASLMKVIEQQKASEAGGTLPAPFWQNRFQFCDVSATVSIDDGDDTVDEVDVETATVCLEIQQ
# [3] = target: Sialic acid-binding Ig-like lectin 9 (Homo sapiens) (UniProt Q9Y336); experiment: Hs-Siglec9 ALPHAscreen SOP 20170721; conditions: 10 µM
# Trypanosoma cruzi = experiment: Trypanosoma cruzi phosphomannomutase and mannose-1-phosphate guanylyltransferase assay; format: functional; conditions: 10 µM
# [4] = target: T2, Arginase-2, mitochondrial (Homo sapiens) (UniProt P78540); experiment: in vitro enzyme assay to detect the production of urea directly proportional to the activity of Arginase II; format: functional; also: in the data most compounds retested in dose-response had high values
# T2 sequence (whole entry): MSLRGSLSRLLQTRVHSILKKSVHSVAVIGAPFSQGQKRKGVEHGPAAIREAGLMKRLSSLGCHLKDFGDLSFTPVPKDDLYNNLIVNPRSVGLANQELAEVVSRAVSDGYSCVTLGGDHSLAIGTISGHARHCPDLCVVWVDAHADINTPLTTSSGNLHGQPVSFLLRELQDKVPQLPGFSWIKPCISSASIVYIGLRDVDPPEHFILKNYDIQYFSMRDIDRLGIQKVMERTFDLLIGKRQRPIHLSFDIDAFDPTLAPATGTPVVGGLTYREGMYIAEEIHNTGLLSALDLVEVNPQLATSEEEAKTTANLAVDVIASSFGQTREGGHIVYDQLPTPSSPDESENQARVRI
# [5] = target: T3, Proteasome subunit beta (Trypanosoma cruzi) (UniProt O96673); experiment: Trypanosoma cruzi proteasome chymotrypsin-like activity (TcProtChymo) assay.; also: in the data most compounds retested in dose-response had high values; format: functional; conditions: 9.37 µM
# T3 sequence (whole entry): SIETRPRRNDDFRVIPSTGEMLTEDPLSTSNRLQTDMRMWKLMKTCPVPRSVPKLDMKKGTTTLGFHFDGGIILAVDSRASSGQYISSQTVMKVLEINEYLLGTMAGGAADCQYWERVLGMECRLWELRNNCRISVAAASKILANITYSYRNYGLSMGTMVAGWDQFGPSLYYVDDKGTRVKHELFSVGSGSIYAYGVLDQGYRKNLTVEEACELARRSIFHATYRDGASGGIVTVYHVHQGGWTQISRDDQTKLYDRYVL
# Homo sapiens = organism: Homo sapiens; experiment: To identify inhibition of the IFN signalling (Jak-Stat) pathway via expression of an eGFP reporter gene under the control of an IFN-stimulated response element (ISRE) containing MxA promoter.; format: functional; conditions: 30 µM
# [6] = target: T4, Tyrosyl-tRNA synthetase, putative (Trypanosoma cruzi (strain CL Brener)) (UniProt Q4DSP6); experiment: Trypanosoma cruzi tyrosyl tRNA synthetase (TcYRS) _High Tyrosine SOP; format: functional; conditions: 30 µM; also: in the data most compounds retested in dose-response had high values
# T4 sequence (whole entry): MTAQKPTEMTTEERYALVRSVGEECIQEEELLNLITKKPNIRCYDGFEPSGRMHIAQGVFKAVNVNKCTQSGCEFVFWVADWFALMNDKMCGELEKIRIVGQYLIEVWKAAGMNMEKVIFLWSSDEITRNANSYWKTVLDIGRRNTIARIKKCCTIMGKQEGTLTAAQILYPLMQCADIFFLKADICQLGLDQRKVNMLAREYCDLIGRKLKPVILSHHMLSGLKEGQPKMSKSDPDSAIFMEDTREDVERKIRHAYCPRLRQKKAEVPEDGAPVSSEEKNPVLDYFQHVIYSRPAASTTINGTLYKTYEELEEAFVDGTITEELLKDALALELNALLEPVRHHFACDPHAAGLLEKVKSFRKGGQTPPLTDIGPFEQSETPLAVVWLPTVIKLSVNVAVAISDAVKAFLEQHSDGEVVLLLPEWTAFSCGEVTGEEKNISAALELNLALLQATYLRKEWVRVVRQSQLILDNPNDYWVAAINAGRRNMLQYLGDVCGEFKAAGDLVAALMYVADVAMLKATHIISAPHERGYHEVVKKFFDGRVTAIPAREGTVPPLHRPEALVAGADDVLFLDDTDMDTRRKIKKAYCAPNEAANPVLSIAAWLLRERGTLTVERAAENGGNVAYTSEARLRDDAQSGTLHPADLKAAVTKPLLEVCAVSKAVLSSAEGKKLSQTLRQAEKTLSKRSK
# [7] = target: T4, Tyrosyl-tRNA synthetase, putative (Trypanosoma cruzi (strain CL Brener)); experiment: Trypanosoma cruzi tyrosyl tRNA synthetase (TcYRS) SOP; format: functional; conditions: 30 µM
# [8] = target: Chromo domain-containing protein 1 (Saccharomyces cerevisiae (strain ATCC 204508 / S288c) (Baker's yeast)) (UniProt P32657); experiment: ScCHD-1 Enzyme Inhibition Assay; format: functional; conditions: 30 µM; also: in the data most compounds retested in dose-response had high values
# [9] = target: AMP-activated protein kinase, AMPK (Homo sapiens) (UniProt P54646+O43741+P54619+Q9UGJ0+Q9Y478+Q13131+Q9UGI9); experiment: AMP-dependent Kinase enzyme assay. An in vitro enzyme assay that detects ADP turnover that is directly proportional to AMPK activity. This uses naive AMPK that is activated during the assay with MK-8722; format: functional; conditions: 30 µM
# N/A = experiment: Trypanosoma cruzi proteasome luciferase counter-screen; format: functional; conditions: 9.37 µM
# Chain of Chromo domain-containing protein 1 (Saccharomyces cerevisiae (strain ATCC 204508 / S288c) (Baker's yeast)) (P32657 whole entry, the tested form may be a part): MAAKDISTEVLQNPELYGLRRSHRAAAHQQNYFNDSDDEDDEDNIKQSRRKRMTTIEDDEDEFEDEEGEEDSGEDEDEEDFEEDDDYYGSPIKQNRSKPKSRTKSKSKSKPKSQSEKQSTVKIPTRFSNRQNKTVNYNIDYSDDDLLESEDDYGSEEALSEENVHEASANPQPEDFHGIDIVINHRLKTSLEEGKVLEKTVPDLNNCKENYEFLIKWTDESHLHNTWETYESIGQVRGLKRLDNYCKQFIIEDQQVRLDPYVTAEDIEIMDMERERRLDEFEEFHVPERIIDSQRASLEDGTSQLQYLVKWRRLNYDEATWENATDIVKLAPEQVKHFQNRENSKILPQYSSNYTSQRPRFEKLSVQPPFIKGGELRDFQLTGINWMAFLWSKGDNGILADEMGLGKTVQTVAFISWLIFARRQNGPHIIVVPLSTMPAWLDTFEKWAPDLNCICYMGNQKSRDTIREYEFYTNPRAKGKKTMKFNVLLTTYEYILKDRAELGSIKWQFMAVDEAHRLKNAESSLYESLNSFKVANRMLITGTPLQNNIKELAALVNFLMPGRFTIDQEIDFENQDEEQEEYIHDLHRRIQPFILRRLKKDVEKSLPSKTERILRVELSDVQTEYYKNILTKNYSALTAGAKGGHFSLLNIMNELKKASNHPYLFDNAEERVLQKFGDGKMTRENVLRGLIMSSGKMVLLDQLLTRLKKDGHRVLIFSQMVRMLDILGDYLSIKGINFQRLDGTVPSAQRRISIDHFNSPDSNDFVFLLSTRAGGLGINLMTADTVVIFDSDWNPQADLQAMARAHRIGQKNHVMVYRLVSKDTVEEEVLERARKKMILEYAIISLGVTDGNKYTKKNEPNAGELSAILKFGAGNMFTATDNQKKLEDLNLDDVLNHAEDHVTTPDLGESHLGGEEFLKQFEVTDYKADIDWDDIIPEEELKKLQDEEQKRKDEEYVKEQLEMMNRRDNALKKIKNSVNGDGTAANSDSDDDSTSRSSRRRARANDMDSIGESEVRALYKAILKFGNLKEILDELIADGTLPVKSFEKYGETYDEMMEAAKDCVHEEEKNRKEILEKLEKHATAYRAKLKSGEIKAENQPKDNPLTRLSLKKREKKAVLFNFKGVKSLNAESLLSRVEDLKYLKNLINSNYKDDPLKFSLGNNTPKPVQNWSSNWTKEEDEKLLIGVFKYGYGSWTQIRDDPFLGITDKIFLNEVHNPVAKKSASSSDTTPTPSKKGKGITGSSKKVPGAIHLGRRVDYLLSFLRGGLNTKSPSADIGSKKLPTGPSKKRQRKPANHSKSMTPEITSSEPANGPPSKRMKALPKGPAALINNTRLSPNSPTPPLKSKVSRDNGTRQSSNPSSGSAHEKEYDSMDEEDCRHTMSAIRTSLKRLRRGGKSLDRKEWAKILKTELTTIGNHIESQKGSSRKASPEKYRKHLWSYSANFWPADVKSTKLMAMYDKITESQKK
# Chain of Protein translocase subunit SecA (Escherichia coli (strain K12)) (P10408 whole entry): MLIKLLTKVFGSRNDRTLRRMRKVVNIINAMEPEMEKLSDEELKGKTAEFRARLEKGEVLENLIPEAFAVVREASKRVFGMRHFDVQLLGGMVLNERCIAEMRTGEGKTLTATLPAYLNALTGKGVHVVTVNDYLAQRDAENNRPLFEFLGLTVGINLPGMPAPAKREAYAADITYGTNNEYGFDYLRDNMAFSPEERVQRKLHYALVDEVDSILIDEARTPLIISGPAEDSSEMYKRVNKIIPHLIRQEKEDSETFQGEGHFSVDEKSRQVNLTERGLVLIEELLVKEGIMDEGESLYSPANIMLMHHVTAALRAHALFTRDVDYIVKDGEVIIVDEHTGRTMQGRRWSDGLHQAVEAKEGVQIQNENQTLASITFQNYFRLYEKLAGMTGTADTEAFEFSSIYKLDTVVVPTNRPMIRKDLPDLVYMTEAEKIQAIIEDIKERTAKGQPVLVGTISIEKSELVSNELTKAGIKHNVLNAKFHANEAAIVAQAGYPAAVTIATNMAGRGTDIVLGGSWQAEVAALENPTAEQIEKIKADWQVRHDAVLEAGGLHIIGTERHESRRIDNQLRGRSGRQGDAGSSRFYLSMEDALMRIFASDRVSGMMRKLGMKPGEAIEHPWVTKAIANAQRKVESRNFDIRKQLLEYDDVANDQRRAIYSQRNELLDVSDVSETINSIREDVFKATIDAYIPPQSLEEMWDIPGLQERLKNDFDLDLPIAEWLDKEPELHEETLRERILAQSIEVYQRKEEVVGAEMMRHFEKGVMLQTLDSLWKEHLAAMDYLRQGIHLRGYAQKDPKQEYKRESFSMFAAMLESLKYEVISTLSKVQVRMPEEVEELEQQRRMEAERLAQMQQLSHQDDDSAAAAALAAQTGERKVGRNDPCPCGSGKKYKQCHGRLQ
# Chain of Sialic acid-binding Ig-like lectin 9 (Homo sapiens) (Q9Y336 whole entry): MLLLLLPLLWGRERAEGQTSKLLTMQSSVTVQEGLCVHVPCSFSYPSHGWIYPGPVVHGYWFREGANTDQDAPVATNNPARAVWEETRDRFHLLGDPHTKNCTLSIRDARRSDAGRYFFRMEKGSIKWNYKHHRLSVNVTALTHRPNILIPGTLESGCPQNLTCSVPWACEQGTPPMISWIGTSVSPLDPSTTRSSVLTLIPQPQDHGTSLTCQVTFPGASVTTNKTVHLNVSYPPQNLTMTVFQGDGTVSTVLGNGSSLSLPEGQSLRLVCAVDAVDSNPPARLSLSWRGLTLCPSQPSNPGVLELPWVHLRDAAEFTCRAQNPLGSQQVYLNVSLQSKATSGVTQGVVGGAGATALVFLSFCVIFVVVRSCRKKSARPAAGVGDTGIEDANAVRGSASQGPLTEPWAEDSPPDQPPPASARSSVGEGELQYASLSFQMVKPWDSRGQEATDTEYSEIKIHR
Structure (SMILES),Percent Effect [1] [%],Percent Effect [2] [%],Percent Effect [3] [%],Percent Effect (Trypanosoma cruzi) [%],Percent Effect ([4]; 33.3 µM) [%],Percent Effect [5],Percent Effect (Homo sapiens) [%],Percent Effect [6] [%],Percent Effect [7] [%],Percent Effect [8] [%],Percent Effect [9] [%],Percent Effect (N/A),Percent Effect ([4]; 30 µM) [%]
CCCn1ccc(C(=O)N2CCOC(c3nc(-c4cccs4)no3)C2)n1 (configuration not stated),-2.75,6.67,6.13,-1.18,0,4.76%,1.83,5.29,17.5,-17.3,,,
O=C(Nc1ccc(CCN2CCC(O)CC2)cc1)Nc1cccnc1,-1.45,5.41,8.33,-1.54,-1.91,18.4%,8.03,6.88,4.88,-3.57,-3.72,,
CCc1nnc2n1CCN(Cc1csc(-c3ccc(C)o3)n1)C2,-2.83,10.3,-4.26,7.42,1.23,36.4% and 37.5% and 36.1%,4.79,8.13,22.9,-6.08,,6.53% and 0.633%,
Cc1nccn1C1CCCN(C(=O)COCC(F)(F)F)C1 (configuration not stated),-0.686,2.56,10.1,0.845,-2.05,0.597%,-3.59,-3.35,-1.21,-1.66,,,
COCCN1C[C@@H]2CN(c3ncccn3)C[C@@H]2C1=O,-4.06,2.7,-6.74,-0.586,-4.17,8.2%,-19.7,76.2,-1.22,474,0.915,,
Cn1ccc(C(=O)NCc2cccc(CN3CCCC3)c2)cc1=O,-1.76,20.8,0.574,2.05,-6.35,19.2% and 18.4% and 34%,-14.3,11.8,30.6,-13,,12% and 8.64%,
Cn1cccc1C(=O)N1CCc2ncc(Cn3cccn3)n2CC1,-5.21,10.7,-1.04,2.32,-43.2,0.513%,-2.01,2.08,2.5,-3.31,-0.846,,
Cn1cnnc1C1CCCN(C(=O)c2cc(Cl)c3c(c2)OCO3)C1 (configuration not stated),-2.96,5.33,2.45,-5.02,2.22,8.57%,4.91,0.526,10.3,-5.32,,,
COc1ccc2c(c1)OCC(CNC(=O)c1ccc(=O)n(C)c1)C2 (configuration not stated),-9.07,-2.7,20.7,5.72,17.8,12.5%,9.66,4.79,9.76,0.784,,,-5.95
Cc1cnn(C2CCCN(C(=O)CCCOc3cccc(F)c3)C2)c1 (configuration not stated),-4.89,-1.27,2.93,0.513,4.52,0%,3.38,-3.12,-5.06,-28.9,42.4,,
CCn1ccnc1CNCC1CCN(CC(O)c2ccccc2)CC1 (configuration not stated),-3.91,-5.13,-9.4,5.92,11.9,-2.13%,4.15,3.35,6.02,-1.13,,,

# Source: ChEMBL document CHEMBL3988442, “University of Dundee, Small-Polar-MMV Screening Library” (2021)
